# Data as given in PubChem BioAssay AID2551 (National Center for Advancing Translational Sciences (NCATS), 2010).
# “And” between values parts separate entries of the source, which are not always exact repeats. Equal values may be shown once. Hit rate of the full screen: of about 310,000 compounds, about 17,000 (5.5%) were called active. Not shown: some 11% with an inconclusive outcome. This is one part of a sample in which actives are shown more often than they occur. Unmarked numbers belong to inactive results. The call rests on the fitted dose curve; in most records, active means well fitted inhibition curve with a large enough effect; inconclusive means small, poorly fitted or top-dose-only effect, or effect the other way; inactive means no such curve, though single readings can be large or run the other way.
# Target: Nuclear receptor ROR-gamma (Mus musculus) (UniProt P51450)
# Assay: qHTS for inhibitors of ROR gamma transcriptional activity; further: nearly all actives have a fitted effect of over 60% in size
# Conditions: Drosophila S2 Gal4-RORgamma UAS-luciferase reporter, 20 h; series mostly up to 53.6 µM; activity change, negative = inhibition: at the top concentration
# Method in brief: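 Stable Schneider cell line, Gal4 DNA-binding domain fused to ROR gamma, UAS-luciferase. Cmpd 1 hr RT → CuSO4 700 uM final → 20 hr RT → luciferase reagent 10 min → luminescence.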
# On the % scale 0 is the no-effect control and ±100 the full control effect; potency means the concentration at half of the fitted maximal effect.
# Sequence of Nuclear receptor ROR-gamma (Mus musculus) (P51450 whole entry, looked up): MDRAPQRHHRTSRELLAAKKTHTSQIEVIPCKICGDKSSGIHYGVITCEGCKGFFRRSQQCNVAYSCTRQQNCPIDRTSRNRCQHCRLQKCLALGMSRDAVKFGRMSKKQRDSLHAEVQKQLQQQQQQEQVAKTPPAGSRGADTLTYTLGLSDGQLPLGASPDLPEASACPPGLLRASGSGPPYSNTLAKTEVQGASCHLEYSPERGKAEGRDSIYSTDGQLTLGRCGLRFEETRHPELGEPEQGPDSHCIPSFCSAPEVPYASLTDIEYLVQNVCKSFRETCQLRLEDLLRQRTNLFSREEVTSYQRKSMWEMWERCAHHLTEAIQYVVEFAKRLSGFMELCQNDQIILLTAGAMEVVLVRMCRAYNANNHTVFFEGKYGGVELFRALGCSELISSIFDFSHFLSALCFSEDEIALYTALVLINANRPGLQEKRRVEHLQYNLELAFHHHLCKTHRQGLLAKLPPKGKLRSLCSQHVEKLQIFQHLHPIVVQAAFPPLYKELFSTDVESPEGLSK
Structure (SMILES),"activity change, negative = inhibition",Potency
Cc1[nH]c2ccccc2c1CCN(Cc1cccs1)C(=S)NC(C)(C)C,3.01%,
COc1ccc(S(=O)(=O)N(C)CC(=O)N2CCCC2)cc1,-15.8% [at 1.91 µM],
COc1cc(/C=N\NC(=O)c2nonc2N)c(OC)cc1Br,-6.29%,
CCCS(=O)(=O)Nc1ccc(-c2cn3c(n2)SCC3)cc1,5.34%,
c1ccc(-c2cc(N3CCCCC3)c3ccccc3n2)cc1,,14.1 µM (active)
CC(=O)NC(=S)NNC(=O)c1ccc(Br)cc1,,12.6 µM (active)
Cc1nn(Cc2ccccc2)c(Cl)c1C(=O)OC1CCOC1=O (centres undefined),-0.363%,
c1ccc(-c2cn3c(n2)CCc2ccc4cccnc4c2-3)cc1,,3.55 µM (active)
COc1ccc(C(CNC(=O)c2cc3c(s2)CCCC3)N2CCOCC2)cc1 (centres undefined),-19.1%,
CCc1ccc(OCC(O)CN2CCN(CCO)CC2)cc1 (centres undefined),6.29%,
COc1ccccc1NC(=S)NC(=O)C(C)C,,5.01 µM (active)
CC(O)CNCCOc1cccc(Oc2ccccc2)c1 (centres undefined),-10.9%,
O=C(N/C(=C\c1ccc([N+](=O)[O-])cc1)C(=O)N1CCOCC1)c1cccc(Br)c1,18.2%,
CC(C)(C)OC(=O)CNC(=O)c1[nH]cnc1C(=O)N[C@@H](Cc1ccccc1)C(=O)OCc1ccccc1,20%,
COc1ccc(NC(=S)NCCN2CCC(C)CC2)cc1,2.43%,
COc1ccc(-c2noc(C(C)NS(=O)(=O)c3ccc(NC(C)=O)cc3)n2)cc1 (centres undefined),37.7%,
O=C(Nc1ccccc1)C1CC(=O)n2c(nc3ccccc32)N1 (centres undefined),-22%,
c1ccc(-n2nnnc2-c2cccnc2)cc1,3.95%,
Cc1cc(CNC(=O)C2CCC(=O)N(CCc3ccc(Cl)cc3)C2)no1 (centres undefined),0.942%,
Cc1ccc(S(=O)(=O)Oc2ccc(/C=N/NC(=O)c3ccncc3)cc2)cc1,-16.7%,
COc1cc(NC(=O)CCS(=O)(=O)c2ccc3c(c2)oc(=O)n3C)cc(OC)c1,10.4%,
COc1ccc(-c2nc(CS(=O)CC(=O)NCc3ccccc3)c(C)o2)cc1OC (centres undefined),3.74%,
COc1ccc(C(=O)NC2CC2)cc1OC1CCN(C/C=C/c2ccccc2)CC1,-0.323%,

Structure (SMILES),"activity change, negative = inhibition",Potency
COc1ccc(Nc2ncnc3sc(C)cc23)cc1,2.51%,
CCNC(=S)Nc1ccc(OC(F)(F)F)cc1,,8.91 µM (active)
COc1ccc(/C=C/C(=O)c2ccc(OC)cc2O)cc1,,8.91 µM (active) and 316 nM (active)
Cc1ccc(NC(=O)OCCNC(=O)c2ccncc2)cc1,16.2%,
CCNC(=O)c1cnn(-c2ccccc2)c1-c1ccccc1,15.5%,
COc1cccc(CN(C)CC(O)COC(c2ccccc2)c2ccccc2C)c1 (centres undefined),17.3%,
Nc1nc(C23CC4CC(CC(C4)C2)C3)cs1,-0.833%,
CN(C)CCCN(C(=O)COc1ccccc1)c1nc2c(Cl)cccc2s1,-9.36%,
CCOC(=O)/C(C#N)=C/c1ccc(N2CCCCC2)cc1,41.1%,
Cc1ccc(OCc2n[nH]c(=S)n2-c2ccc(C)cc2)cc1,-0.176%,
COc1cccc(/C=N/Nc2ccc(Cl)nn2)c1,-7.53%,
C=Cn1cc[n+](CC(=O)c2ccc(OC)c(OC)c2)c1,0.691%,
Cc1ccsc1/C=N/Nc1ccc(Cl)nn1,-20.8%,
Cc1[nH]nc(-c2ccc(OCc3cnn(-c4ccccc4)c3)cc2O)c1Oc1ccc(Cl)cc1,,2.24 µM (active)
CCOc1cc2[nH]c(=S)n(Cc3ccc(C(=O)NCCOC)cc3)c(=O)c2cc1OCC,-43.7%,
CCCCCn1c(=O)c(C(=O)OCC)c(Cl)c2ccccc21,4.9%,
O=C(NN=C1CCC(=NNC(=O)c2cccnc2)CC1)c1cccnc1,-37.9%,
COc1ccc(C(C)NC(=S)NC2CCCCC2)cc1OC (centres undefined),,11.2 µM (active)
Cc1cc(C)cc(NC(=S)NCCc2c[nH]c3ccccc23)c1,,7.08 µM (active)
O=C(O)c1ccc(Cn2c(=S)[nH]c3cc(Cl)ccc3c2=O)cc1,-1.95%,
CCOC(=O)c1ccc(NC(=O)c2nc[nH]c2C(=O)NCc2ccccc2)cc1,,3.55 µM (active)
CCOC(=O)c1cnc(-c2ccccc2)nc1Oc1ccc(C)cc1,-0.933%,
COc1ccc(CCNC(=O)CS(=O)(=O)Cc2nc(-c3ccc(C)cc3)oc2C)cc1OC,-11.7%,

Structure (SMILES),"activity change, negative = inhibition",Potency
COc1ccc(O)c(/C=N/N=C/c2cccc([N+](=O)[O-])c2)c1,-10.9%,
Cc1ccc(Cl)cc1NC(=S)N(CCN(C)C)Cc1cccs1,,11.2 µM (active)
CCC(C)(C)NC(=O)C(c1ccc(OC)cc1)N(C(=O)CCC(=O)Nc1cc(C)on1)c1ccc(OC)cc1OC (centres undefined),40.9%,
C=C(C)CNC(=S)N/N=C/c1ccccc1OCC(=O)O,,10 µM (active)
CCc1ccc(-c2cc(C)no2)cc1S(=O)(=O)NCCc1ccc(S(N)(=O)=O)cc1,25.5%,
O=C1CSC(c2ccccc2)N1c1nc(-c2ccc(Cl)cc2Cl)cs1 (centres undefined),-5.73%,
COc1cc(Nc2nc3ccc(Cl)cc3n3cnnc23)cc(OC)c1OC,-4.72%,
COc1ccc(CNC(=O)CN(c2ccc(OC)c(Cl)c2)S(=O)(=O)c2ccc(C)cc2)cc1,-9.62%,
CCN1/C(=C/C(=S)Nc2ccccc2)Sc2ccccc21,,3.16 µM (active)
CC(C)NS(=O)(=O)c1ccc(OCC(=O)NC2CCCCCC2)cc1,-17.8%,
Brc1ccccc1/C=N/Nc1nc2ccccc2o1,,2.51 µM (active)
Cc1ccc(/C=N/NC(=S)Nc2cccc(S(=O)(=O)N(C)C)c2)o1,,1.26 µM (active)
Cc1cc(=O)oc2c(C)c(OCC(=O)NCCc3ccc(S(N)(=O)=O)cc3)ccc12,-3.62%,
O=C(CCSc1ccccc1)NCCSc1ccccn1,24.1%,
COc1ccc(C(CNC(=O)COc2ccccc2OC)N2CCCCC2)cc1 (centres undefined),-9.48%,
COc1cccc(Cn2cc(/C=N/NC(=O)c3cc(O)cc(O)c3)c3ccccc32)c1,-0.821%,
CCc1ccc(C(=O)NC(=S)Nc2ccccc2N2CCOCC2)cc1,,3.55 µM (active)
COC(=O)Nc1ccc(S(=O)(=O)Nc2cc(OC)nc(OC)n2)cc1,6.6%,
CCOc1ccc(C(C(=O)NCCOC)N(CCOC)C(=O)CCC(=O)Nc2ccccn2)cc1 (centres undefined),-2.5%,
COC(=O)[C@@H]1CC(O)CN1C(=O)C12CC3CC(CC(C3)C1)C2 (some centres undefined),-2.86%,
FC(F)(F)c1nnc2c3ccccc3c(Cl)nn12,-22.3%,
O=C(NCCO)C(=O)NCC(c1ccc2c(c1)OCO2)N1CCN(c2ccc(F)cc2)CC1 (centres undefined),1.74%,
CCCCc1cc(=O)oc2c(C)c(OCC(=O)N3CCC(C(N)=O)CC3)ccc12,-8.21%,
